Assay outcomes from PubChem BioAssay.
AI-2 QS mod: Vibrio harveyi AI-2 quorum sensing modulators, primary screen, JMH597 strain, luminescence/OD600 ratio; Vibrio harveyi JMH597 AI-2 luminescence/OD600 ratio, 9 h; stronger effect = lower value; strain lacks LuxN and CqsS sensors; 0 = neutral-control median; activity change, % at 7.5 µM; hit rate 0.4% among 300,000; AID 2094, 2009; in the data active = activity change below about -75%, passing the limit was not always enough; inconclusive = no clear call, values can overlap the other calls;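 also: luminescence divided by OD600 gain over 9 h not by final OD600 alone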
ALR inh: inhibitors of human ALR sulfhydryl oxidase, primary screen, biochemical, H2O2 detection, HRP-luminol luminescence, single point. FAD-linked sulfhydryl oxidase ALR (Homo sapiens), P55789. hit rate 3.8% among 290,000. inhibition, % (no concentration beside the values). AID 485317, 2010. purified ALR, DTT oxidation;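 active = mean replicate inhibition above about 79%, with every replicate also reaching it, limit read from the data; inconclusive = only one of the two criteria met; inactive = mean below limit and not every replicate reaching it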
PREPL inhibitor: PREPL enzyme inhibitors, primary screen, biochemical, fluorescence polarization | Prolyl endopeptidase-like (Homo sapiens), Q4J6C6 | recombinant PREPL, fluorescence polarization activity-based probe | inhibition, % at 5.96 µM | hit rate 0.68% among 320,000 | AID 2751, 2010; in the data active = inhibition above about 43%;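 also: 0% = enzyme with DMSO and 100% = wells lacking enzyme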
Target sequence (Q4J6C6 whole entry, looked up): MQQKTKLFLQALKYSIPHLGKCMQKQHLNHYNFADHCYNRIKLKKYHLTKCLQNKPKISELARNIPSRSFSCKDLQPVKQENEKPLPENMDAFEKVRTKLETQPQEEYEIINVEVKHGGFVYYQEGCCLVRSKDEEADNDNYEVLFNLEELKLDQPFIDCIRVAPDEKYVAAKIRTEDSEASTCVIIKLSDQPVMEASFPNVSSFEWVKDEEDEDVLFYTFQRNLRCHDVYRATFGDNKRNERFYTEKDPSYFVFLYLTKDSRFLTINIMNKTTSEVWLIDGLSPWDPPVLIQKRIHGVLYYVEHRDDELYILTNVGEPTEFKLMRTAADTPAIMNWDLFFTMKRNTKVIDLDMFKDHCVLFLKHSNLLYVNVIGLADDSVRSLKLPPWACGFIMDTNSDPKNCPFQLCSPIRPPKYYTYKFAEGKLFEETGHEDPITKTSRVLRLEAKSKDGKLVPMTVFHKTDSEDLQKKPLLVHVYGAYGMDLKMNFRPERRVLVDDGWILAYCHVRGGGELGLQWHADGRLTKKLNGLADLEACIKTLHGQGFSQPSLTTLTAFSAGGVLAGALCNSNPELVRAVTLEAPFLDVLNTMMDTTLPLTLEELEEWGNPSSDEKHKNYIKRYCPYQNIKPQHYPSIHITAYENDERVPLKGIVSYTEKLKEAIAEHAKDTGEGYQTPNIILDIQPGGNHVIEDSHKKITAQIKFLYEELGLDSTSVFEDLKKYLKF
CHT inh: inhibitors of human choline transporter CHT | High affinity choline transporter 1 (Homo sapiens), Q9GZV3 | CHT-expressing cells, membrane potential dye, choline response; stronger effect = lower value | B-score at 10 µM | hit rate 0.86% among 310,000;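 active = B-score over 3 SD under the library average, and starting fluorescence ratio not unusually high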;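 also: choline stimulus applied at its EC90 after an EC20 pre-addition; B-score computed on integrated fluorescence ratio after choline addition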
CHT PAM: CHT positive allosteric modulators, primary screen, cell-based, membrane potential dye, choline EC20. High affinity choline transporter 1 (Homo sapiens), Q9GZV3. CHT-expressing cells; stronger effect = higher value; LV-AA mutant CHT in HEK293 cells. B-score at 10 µM. hit rate 0.49% among 310,000;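 active = initial fluorescence not abnormally high and integrated response B-score, plate-corrected, over 3 SD above library mean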
CHT act confirm: CHT activators, confirmation, cell-based, membrane potential dye, duplicate; activation, % at 10 µM; shares compounds with CHT PAM; CHT-expressing cells, membrane potential dye fluorescence (FDSS); % of choline EC20–EC90 response window; HEK293 expressing CHT LV-AA mutant; choline added at its EC20; hit rate 91% among 2,500;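 active = primary screen active, with duplicate mean activation above negative control mean plus 3 SD, cut at about 11% in these data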
HEK293 MP dye: membrane potential response in parental HEK293 cells, counter-screen for CHT activator project, cell-based, membrane potential dye | shares compounds with CHT PAM | ratio readout change at 10 µM, hits read low | hit rate 62% among 2,500 | membrane potential dye fluorescence (FDSS); measured after EC20 choline addition;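 active = duplicate-averaged ratio beyond 3 SD from buffer wells, up or down, though filed actives are nearly all decreases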
* marks the source's active call; other numbers are inactive results; i = inactive; u = inconclusive; x = no result given. The list is not random: actives were taken first. Their share in the collection is about 5%.

SMILES	AI-2 QS mod	ALR inh	PREPL inhibitor	CHT inh	CHT PAM	CHT act confirm	HEK293 MP dye
Nc1c(C(=O)NCc2ccco2)c2nc3ccccc3nc2n1CCN1CCOCC1	5	7	13	i	6.4*	20*	-21*
CSc1nc(N2CCN(C)CC2)c2ccccc2n1	34	x	-4	i	6.3*	47*	-68*
Fc1ccc(C[n+]2c(-c3ccccc3)cc(-c3ccccc3)cc2-c2ccccc2)cc1	9	-3	42	i	8.2*	32*	i
CNc1cc(N2CCNCC2)ccc1[N+](=O)[O-]	28	-3	2	i	i	39*	-49*
CC(=NCc1cccnc1)c1c(O)n(-c2ccccc2)c(=O)[nH]c1=O	5	-4	11	i	i	x	x
NC(N)=Nc1ccc2[nH]c3c(c2c1)C[C@@]1(O)[C@H]2Cc4ccc(O)c5c4[C@@]1(CCN2CC1CC1)[C@H]3O5	x	-3	19	i	8.3*	12*	-33*
Cc1ccc(-c2nc(N3CCOCC3)s[n+]2-c2ccccc2)cc1	15	u	-5	i	6.7*	55*	i
O=C(Cn1ncc2ccsc2c1=O)N1CCC2(CC1)OCCO2	28	-6	3	i	i	x	x
CN(C)c1cc[n+](CC(O)C[n+]2ccc(N(C)C)cc2)cc1	12	28	-1	i	7.7*	35*	-71*
CCn1c(O)c(/C(C)=N/N2CCCCC2c2cccnc2)c(=O)[nH]c1=S (stereo not drawn)	19	-7	9	i	i	x	x
C[n+]1c(-c2ccccc2)cc(-c2ccc(O)cc2)cc1-c1ccccc1	-2	u	1	i	7*	55*	-58*
O=C(c1ccc(F)cc1)N1CCC2(CC1)OCCO2	-12	-2	-3	i	i	x	x
CCCNC(=O)c1c(N)n(CC2CCCO2)c2nc3ccccc3nc12 (stereo not drawn)	-4	25	12	i	i	x	x
COc1nc2ccccc2nc1N1CCN(C)CC1	26	-6	x	i	i	x	x
Cn1c(O)c(/C=N/c2ncccn2)c(=O)n(C)c1=O	17	2	0	i	i	38*	-36*
O=C(C[N+]12CCC(CC1)C(C(O)(c1ccccc1)c1ccccc1)C2)c1ccc(Br)cc1 (stereo not drawn)	26	-3	-15	i	i	30*	-22*
Cc1cccc(NP(=O)(Oc2ccccc2F)Oc2ccccc2F)c1	15	2	-11	i	i	23*	i
CCCCCCC(=O)N/N=C/c1c(O)n(C2CC2)c(=S)[nH]c1=O	44	5	0	i	i	x	x
CCCCN1C(=O)C(C2c3ccccc3C(=O)N2Cc2ccccc2)C(=O)NC1=S (stereo not drawn)	11	x	-11	i	i	x	x
CCCC[N+]12CCC(CC1)C(=C(c1ccccc1)c1ccccc1)C2	20	-5	10	i	9.4*	61*	i
Cc1ccccc1N1C(=O)CC(=O)N(c2ccccc2C)C1=O	-5	37	1	i	i	x	x
O=[N+]([O-])c1ccc2nc(N3CCNCC3)ccc2c1	34	-7	19	i	11*	37*	-51*
C=CCn1c(O)c(C=NCCCOc2ccc(CC)cc2)c(=O)[nH]c1=S	15	-2	-31	i	i	x	x
Cc1ccccc1OCCN=Cc1c(O)n(C)c(=O)n(C)c1=O	5	0	0	i	i	x	x
CCN(C(=O)CN1CC=C(c2ccccc2)CC1)c1c(N)n(Cc2ccccc2)c(=O)[nH]c1=O	17	-16	10	i	i	x	x
SMILES	AI-2 QS mod	ALR inh	PREPL inhibitor	CHT inh	CHT PAM	CHT act confirm	HEK293 MP dye
COC1=CC2C3Cc4ccc(OC)c(O)c4C2(CCN3C)CC1=O (stereo not drawn)	x	2	13	x	x	x	x
CN1CCN(c2ccc([N+](=O)[O-])c(N)c2)CC1	0	-3	-2	i	i	x	x
CC(C)(C)NC(=O)C1CC2CCCCC2CN1 (stereo not drawn)	23	-2	7	i	i	x	x
C[n+]1c(-c2ccccc2)sc2ccccc21	45	8	2	i	i	52*	-42*
Clc1cnc(Oc2ccc(Oc3ncc(Cl)cc3Cl)cc2)c(Cl)c1	27	-4	8	i	i	x	x
COc1ccc(OCC#CCN2CCNCC2)cc1	x	-5	-1	i	i	x	x
COc1ccc(C(=O)C2CCCN(C3CSCCSC3)C2)cc1OC (stereo not drawn)	24	-6	0	i	i	x	x
CCC[N+]12CCC(CC1)C(=C(c1ccccc1)c1ccccc1)C2	-2	-3	10	i	6.5*	16*	i
Cc1cc(N2CCN(C)CC2)nc2ccccc12	0	x	5	i	7*	49*	-51*
OC(Cn1c2ccccc2c2ccccc21)C[n+]1cccc2ccccc21 (stereo not drawn)	54	-21	30	i	i	39*	-38*
N#CCCn1cc(C(=O)NCc2ccccc2)c(-c2ccccc2)n1	27	8	5	i	i	x	x
NC(=O)c1ccc(C(=O)Nc2ccc([As](=O)(O)O)cc2)cc1	21	-1	0	i	i	x	x
Cc1cc(C)c2c(ccc3cccc[n+]32)c1	3	-4	5	i	6.3*	72*	-55*
CCn1c(P(C)(=O)O)nc2ccccc21	12	x	-4	i	i	x	x
CN(C)c1nc(-c2ccccc2)[n+](C)s1	19	8	7	i	i	26*	-49*
COc1cc2c(cc1OC)-c1c3c(cc4c1[C@@H](C2)N(C)CC4)OCO3	0	-38	20	i	i	42*	-48*
CN1CCN(C(=O)OC2c3nccnc3C(=O)N2c2ccc(Cl)cn2)CC1 (stereo not drawn)	12	-3	6	i	9.8*	68*	-60*
O=C(c1ccc2nc3ccc(Cl)cc3c(=O)n2c1)N1CCC2(CC1)OCCO2	x	x	-2	i	i	x	x
